Screening results (PubChem)
VACV mCherry inh – inhibitors of vaccinia virus infection (mCherry reporter signal) | Vaccinia virus mCherry reporter infection, fluorescence | Potency, µM (top dose mostly 36.5 µM), for inactives: top-dose activity change, negative = inhibition, hits mostly inhibitors | hit rate 0.63% among 310,000; calls by dose curve; tested in A549 cells; further: potency means the concentration at half of the fitted maximal effect; nearly all actives have a fitted effect of over 35% in size
Marburg entry inh – Marburg virus entry inhibition; Marburg virus pseudotyped entry inhibition, cell reporter; Potency, µM (top dose mostly 37.8 µM), for the others: top-dose activity change, negative = inhibition, actives largely listed as inhibitors; hit rate 1.8% among 300,000; calls by dose curve; tested in HEK293 cells; further: potency means the concentration at half of the fitted maximal effect
Vaccinia Venus – vaccinia inhibition (Venus reporter); Vaccinia virus Venus reporter expression, fluorescence; Potency, µM (top dose mostly 36.5 µM), without a hit: at the top dose activity change, negative = inhibition, usual class: inhibitors; hit rate 0.46% among 330,000; AID 720580; calls by dose curve; tested in A549 cells; further: potency means the concentration at half of the fitted maximal effect; nearly all actives have a fitted effect of over 30% in size
FMDV antiviral – foot and mouth disease virus antiviral activity. FMDV antiviral cell-based qHTS. AID 1159524. hit rate 1.2% among 410,000. Potency, µM (highest dose often 57.9 µM), inactives show top-dose activity change, negative = inhibition, hits mostly inhibitors; calls by dose curve; tested in HEK293T cells; further: read-out not given here; potency means the concentration at half of the fitted maximal effect; nearly all actives have a fitted effect of over 45% in size
Lassa entry inh – Lassa virus entry inhibition | Potency, µM (doses to about 37.9 µM), for inactives: top-dose activity change, negative = inhibition, usual class: inhibitors | Lassa virus pseudotype entry inhibition, cell reporter | hit rate 1.2% among 300,000; calls by dose curve; tested in HEK293 cells; further: potency means the concentration at half of the fitted maximal effect; nearly all actives have a fitted effect of over 50% in size
HCMV inh – inhibitors of human cytomegalovirus; HFF cells, HCMV-luciferase reporter, 72 h; active compounds read low; activity change, negative = inhibition, % at 57.5 µM; hit rate 4.5% among 410,000; in the data active means activity change below about -60%; inconclusive means no clear call, values can overlap the other calls; inactive means above about -39%
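Two-dose cell screen: HFF monolayers treated with compounds and infected with luciferase-expressing HCMV at 1 PFU/cell, 72 h at 37C, then lysed for luciferase measurement.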
The depositor's hits bear a star; i = inactive; ? = inconclusive; / = no result shown; [ ] = remark or other dose. Sampled rows, rich in hits. Any-hit rate of the full collection: about 6.5%. On the % scale 0 is the no-effect control and ±100 the full control effect.

SMILES	VACV mCherry inh	Marburg entry inh	Vaccinia Venus	FMDV antiviral	Lassa entry inh	HCMV inh
COc1ccc(-c2csc(NC(=O)C3CCCCN3S(=O)(=O)c3ccccc3)n2)cc1 (configuration not stated)	/	?	?	-63%	16µM*	-68*
CCc1ccc(CN(C)C(=O)c2cc(COc3cccc4cnccc34)on2)cc1	/	/	/	?	/	-99*
NS(=O)(=O)c1ccc(NC(=S)Nc2ccn(Cc3cccc4ccccc34)n2)cc1	-26%	6.3µM*	-30%	?	3.5µM*	-79*
Cc1cccc(CN2C(=O)c3ccccc3S(=O)(=O)c3ccc(C(=O)NCCC4=CCCCC4)cc32)c1	-9%	?	-14%	3%	?	20
CCC1(C2CCN(Cc3c(C)[nH]c4ccccc34)CC2)NC(=O)N(Cc2ccc3c(c2)OCO3)C1=O (configuration not stated)	-4%	/	-4%	-4%	/	/
CCN(CC)c1ccc(/C=N\NC(=O)c2cccc3cc[nH]c23)cc1	-17%	-8%	?	16%	?	-63*
O=C(NCc1cccc(F)c1)c1ccc2nc(N3CCCCC3)sc2c1	1%	6%[46.1 µM]	-6%	15%	/	66
COc1ccccc1C(=O)NCc1ccc(-c2nc3ccccc3s2)cc1	-11%	-11%	-9%	?	-25%	-61*
CCOC(=O)Cn1c(=O)n(C2CCCCC2)c2nc(-c3c(F)cccc3Cl)nc(C(N)=O)c21	-17%	/	-8%	?	2%[46.1 µM]	-82*
COC(=O)N/N=C/c1cc(N=Nc2ccccc2Cl)ccc1O	-5%[7.34 µM]	/	-18%[7.34 µM]	-8%	/	29
COc1ccc(-c2cc(C(F)(F)F)nc(S(=O)(=O)CCCC(=O)Nc3cc(C)on3)n2)cc1OC	-21%	?	-20%	13µM*	?	47
CNc1ccc(Br)cc(C(=O)/C=C/c2cccc(Cl)c2Cl)c1=O	/	/	/	20µM*	/	51
C=CCNc1nnc(S[C@@H]2CC(=O)N(c3ccc(OC)cc3)C2=O)s1	/	-8%	/	/	/	/
COc1ccccc1NC(c1ccc(Cl)cc1)c1nnc(-c2cccc(F)c2)o1 (configuration not stated)	2%	-27%[46.1 µM]	-10%	-6%	-2%[46.1 µM]	3
CC(C)c1ccc(/C=N/NC(=O)C(=O)NCCCN2CCOCC2)cc1	i	-6%	-19%	-18%	-1%	-62*
COc1ccc(NC(=O)N2c3ccc(OC)cc3[C@@H](NS(C)(=O)=O)[C@H](C)[C@H]2c2ccccc2)cc1	/	/	/	/	/	-20
CCN1C(=NCCc2cccnc2)NC(CCc2ccccc2)C(C(=O)OC)=C1C (configuration not stated)	/	38%[14.2 µM]	/	/	/	/
O=c1cc(C(F)(F)F)[nH]c2c(C(F)(F)F)cccc12	?	?	13µM*	?	?	/
Cc1[nH]nc2c1[C@@H](CCc1ccccc1)C(C#N)=C(N)O2	/	3%	/	/	/	/
C#CCOCCOCCOCCNc1nc(N2CCN(C(=O)CCCCCCCCCCNC(=O)[C@H](CCCCN)n3cc(CCO)nn3)CC2)nc(N2CCN(C(=O)CCCCCCCCCCNC(=O)[C@H](CCCN=C(N)N)n3cc(C[C@@H](C)CC)nn3)CC2)n1	?	/	10µM*	?	/	/
COc1cccc(NC(=O)N(Cc2cn(C)c3ccccc23)C2CCCCC2)c1	-21%	2%[46.1 µM]	-22%	19%	?	-104*
CCN(CC)CCCNC(=O)c1cc2c(-c3ccc(Cl)cc3)nn(C)c2s1	-14%	/	?	-6%	/	/
Cc1ccc(C)c(Cn2c3ccccc3c3cnn(CC(=O)NCC(C)c4ccccc4)c(=O)c32)c1 (configuration not stated)	-17%	5%[46.1 µM]	-27%	-18%	?	-11
NC(=O)c1nsc(C(=O)N(c2ccccc2)C(C(=O)NCC2CCCO2)c2cccs2)c1N (configuration not stated)	/	?	/	-20%	?	-19
CC1(C)CC(=O)c2c(O)cc(OCc3ccc(Br)cc3)cc2O1	/	?	/	14%	10%	-109*
CC(C)(C)NC(=O)C(c1c[nH]c2ccccc12)N(C(=O)Cn1nnc(-c2ccc(Cl)cc2)n1)c1ccccc1F (configuration not stated)	-15%	?	?	-12%	?	?
